# Reference: PubChem BioAssay (NCI)
# This is part of a sample that, as a whole, favours compounds with a hit. Of some 83,000 tested, about 20% had one in any assay.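 Treatment: one concentration, 48 hours, 96-well format. Scoring: percent growth, with anything below 10 considered active.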 Unmarked numbers belong to inactive results. The source made the active and inactive calls.
# Tested on: MDA-MB-468 breast
# Experiment: NCI-60 one-dose screen, 48 h (100 = growth as untreated, 0 = no growth, -100 = all killed)
# Conditions: 10 µM unless noted
row,Compound,growth
1,O=C(/C=C/C12c3ccccc3C(c3ccccc31)C1C(=O)NC(=O)C12)c1ccco1 (stereo unspecified),21.8%
2,Cc1ccc(S(=O)(=O)OCC#CCOS(=O)(=O)c2ccc(C)cc2)cc1,-25.3% (active)
3,O=[N+]([O-])c1ccc(-c2noc(-c3cccs3)n2)cc1,56.6%
4,COc1ccc(C(=O)C2=CC(=O)C(=O)C2)cc1OC,108%
5,CCOC(=O)c1c2c(c(C)n1Cc1ccc(OC)cc1)-c1oncc1CC2,97.8%
6,O=C1NC(=O)C(Cc2ccc(OCc3ccc(-c4cc(F)c(F)c(F)c4)cc3)cc2)S1 (stereo unspecified),53.4%
